DRD3 agonist = qHTS of D3 Dopamine Receptor Agonist: qHTS. actives 0.58% (n = 410,000). AID 652048, 2013. D3R DiscoveRx beta-arrestin cells, luminescence, 90 min. D(3) dopamine receptor (Homo sapiens), P35462. max activation, %; in the data active means max activation above about 30%; further: 0% is about no effect
Target sequence (P35462 whole entry, looked up): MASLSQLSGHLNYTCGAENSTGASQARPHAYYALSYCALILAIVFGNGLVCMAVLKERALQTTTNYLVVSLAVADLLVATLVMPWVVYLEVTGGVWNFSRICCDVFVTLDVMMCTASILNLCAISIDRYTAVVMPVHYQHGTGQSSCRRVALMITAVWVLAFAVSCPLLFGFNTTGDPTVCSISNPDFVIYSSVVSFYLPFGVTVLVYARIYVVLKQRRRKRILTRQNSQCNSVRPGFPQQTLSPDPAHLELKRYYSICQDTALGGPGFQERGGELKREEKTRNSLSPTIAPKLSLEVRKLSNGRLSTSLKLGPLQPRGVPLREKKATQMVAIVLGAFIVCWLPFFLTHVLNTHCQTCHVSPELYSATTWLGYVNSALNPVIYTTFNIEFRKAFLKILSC
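Agonist-mode cell screen: cells plated at 1500/well and incubated overnight at 37 °C, then exposed to library compounds for 90 min at 37 °C. Detection reagent was added for 30–60 min at room temperature, and luminescence was read.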
KB-V1 MDR tox = qHTS assay for MDR1-selective chemotherapeutics: Primary screen using the drug-selected MDR subline cells KB-V1 | KB-V1 MDR cells viability, CellTiter-Glo, 72 h | Potency, µM (highest dose often 46.1 µM), usual class: cytotoxic | actives 3.4% (n = 400,000); further: potency means the concentration at half of the fitted maximal effect; on the % scale 0 is the no-effect control and ±100 the full control effect; nearly all actives have a fitted effect of over 60% in size
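qHTS viability screen in drug-selected KB-V1 MDR cells: 72 h compound treatment at 37 degrees C, ATP luminescence end point.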
KB-3-1 cytotox = qHTS assay for MDR1-selective chemotherapeutics: Primary screen using the parental adenocarcinoma cell KB-3-1; KB-3-1 viability, CellTiter-Glo ATP luminescence, 72 h; Potency, µM (series often up to 46.1 µM), most hits filed as cytotoxic; actives 1.4% (n = 400,000); further: potency means the concentration at half of the fitted maximal effect; on the % scale 0 is the no-effect control and ±100 the full control effect; nearly all actives have a fitted effect of over 60% in size
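KB-3-1 parental drug-naive adenocarcinoma cells in DMEM/10% FBS, incubated 72 h at 37 C with pin-transferred compounds across a concentration series. Viability by CellTiter-Glo luminescence; concentration-response curves fitted after normalization.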
SW480 rerep = A quantitative high throughput screen for small molecules that induce DNA re-replication in SW480 colon adenocarcinoma cells; SW480 DNA re-replication, Hoechst DNA content imaging, 48 h; Potency, µM (doses to about 46.1 µM), for inactives: at the highest dose re-replication activation, most hits filed as activators; actives 1.8% (n = 340,000); further: potency means the concentration at half of the fitted maximal effect; % of control where 0% means no effect; nearly all actives have a fitted effect of over 55% in size
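SW480 cells exposed to compounds for 48 hr at 37 C, 5% CO2, then Hoechst-stained 40 min. Nuclear DNA content imaged by fluorescence scanning (405 nm excitation, 500-530 nm emission); re-replication scored as increased high-intensity nuclei.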
MCF10A rerep = A quantitative high throughput screen for small molecules that induce DNA re-replication in MCF 10a normal breast cells | MCF 10A DNA re-replication, Hoechst nuclear intensity, 48 h | Potency, µM (highest dose often 46.1 µM), for inactives: top-dose activity, positive = re-replication, actives largely listed as activators | actives 2.9% (n = 350,000) | AID 624296, 2012; further: potency means the concentration at half of the fitted maximal effect; % of control where 0% means no effect; nearly all actives have a fitted effect of over 50% in size
DRD3 antagonist = qHTS of D3 Dopamine Receptor Antagonist: qHTS. D(3) dopamine receptor (Homo sapiens), P35462. D3R cells, DiscoveRx beta-arrestin luminescence, antagonist mode; hits give low values. max response, negative = inhibition, %. actives 2.5% (n = 360,000); in the data active means max response below about -50%; inconclusive means no clear call, values can overlap the other calls; further: on the % scale 0 is the no-effect control and ±100 the full control effect
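Cells plated overnight at 1500 cells/well, then exposed to library compounds with dopamine controls for 90 minutes at 37 degrees C. DiscoveRx reagent added for 30–60 minutes at room temperature; luminescence read, quantitative HTS format.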
Numbers without * were called inactive; i = inactive; ? = inconclusive; . = not tested or not shown. This is a sample that favours compounds with a hit; in the whole collection about 8.9% have one here. Unless noted, the call rests on the fitted dose curve; in most records, active means well fitted curve in the direction sought with a large enough effect; inconclusive means small, poorly fitted or top-dose-only effect, or another doubt; inactive means no such curve, though single readings can be large; an effect the other way counts as inactive or inconclusive.

SMILES	DRD3 agonist	KB-V1 MDR tox	KB-3-1 cytotox	SW480 rerep	MCF10A rerep	DRD3 antagonist
CC1CCC2C(=O)N(c3ccc(C(=O)Oc4cccc5cccnc45)cc3)C(=O)C2C1 (centres undefined)	-30	i	i	17%	?	-68*
O=C(Nc1ccc(F)cc1Cl)C1CCN(c2ncnc3c2nc2n3CCCCC2)CC1	9	i	i	.	.	.
COc1ccc(-c2cc(C(=O)NCC(c3ccccc3)N(C)C)c3ccccc3n2)cc1OC (centres undefined)	-16	i	i	18µM*	18µM*	?
Cc1ccccc1Nc1c(-c2ccccc2)nc2cccc(C)n12	-4	?	i	.	.	.
COc1ccc(OC)c(CN(CCN2CCOCC2)C(=O)Nc2cccc(Cl)c2)c1	-9	3.7µM*	i	13%	22%	0
O=C(CN1c2ccccc2Sc2ccccc21)NNC(=O)Nc1ccc(Cl)c(Cl)c1	6	i	i	?	16µM*	-4
O=C(c1nc2ccccn2c1CN1CCCC(OCc2ccccc2)C1)N1CCCC1 (centres undefined)	3	i	?	12%	6%	11
C#CCOCCOCCOCCNc1nc(N2CCN(C(=O)CCCCCCCCCCNC(=O)[C@@H](CCSC)n3cc(CCO)nn3)CC2)nc(N2CCN(C(=O)CCCCCCCCCCNC(=O)[C@H]([C@@H](C)CC)n3cc(CCCCN=C(N)N)nn3)CC2)n1	1	?	16µM*	-7%	-10%	-11
CC(C)N1C(=O)C(Cc2nc3ccccc3c(=O)n2-c2ccccc2)c2ccccc21 (centres undefined)	-1	i	i	12%	4%	-9
CC(C)CC[n+]1ccccc1/C=C/c1ccc(N(C)C)cc1	3	i	1.5µM*	4.6µM*	22%	-26
COc1ccc(NS(=O)(=O)c2ccc3ccccc3c2)c2ncccc12	-7	i	?	15µM*	?	?
O=C(NC1CCCC1)c1cnn(-c2ccc(F)cc2F)c1C1CCNCC1	-11	?	i	.	.	.
COc1ccc(S(=O)(=O)N2CC=C(C(=O)Nc3ccc(NC(C)=O)cc3)CC2)cc1	-6	i	i	-5%	?	1
Cc1cc(C)n2[nH]c(=O)c(N=Nc3ccc(S(N)(=O)=O)cc3)c2n1	-10	i	i	0%	3%	?
CCOC(=O)N1CCN(C(=O)Cn2c(=O)sc3ccccc32)CC1	-5	i	i	2%	2%	11
O=C(Nc1cccnc1)c1sc(Nc2ccccc2)nc1-c1ccccc1	1	15µM*	?	13%	16µM*	-1
CCOC(=O)c1cccc(NC(=O)CCS(=O)(=O)c2cccs2)c1	2	21µM*	i	-2%	4%	13
CCN(CC(=O)Nc1ccc2c(c1)OCCO2)Cc1nc2cc(Cl)ccc2c(=O)[nH]1	4	21µM*	i	-1%	?	48
Cc1ccc2c(=O)cc(C(=O)Nc3c(C(=O)Nc4cccc(Cl)c4)oc4ccccc34)oc2c1	3	?	i	.	.	.
COc1ccc(NC(=O)Cn2c(=O)oc3cc(S(=O)(=O)N4CCCC4)ccc32)cc1OC	-3	.	.	.	.	.
O=C(CNCC1CCCO1)Nc1ccccc1N1CCCCCC1 (centres undefined)	0	6.5µM*	i	-3%	14%	-62*
CCNC(=O)C1CCCN(C(=O)c2ccc(OC)c(OC)c2)CC1 (centres undefined)	79*	i	i	.	.	20
CC(C)CCCCCCNC(=S)Nc1ccc(S(=O)(=O)N2CCOCC2)cc1	21	8.2µM*	?	?	13µM*	5
c1ccc2nc(-c3cc4ccccc4s3)ccc2c1	.	i	i	.	.	.
CCOC(=O)c1c(-c2ccccc2Cl)csc1NC(=O)CSc1nc(C)cc(=O)[nH]1	9	?	i	23µM*	?	68
SMILES	DRD3 agonist	KB-V1 MDR tox	KB-3-1 cytotox	SW480 rerep	MCF10A rerep	DRD3 antagonist
COc1ccc2c(c1OC)C(=O)N1c3ccccc3COC21 (centres undefined)	3	i	i	-1%	14%	39
CCN(CC)c1ccc(C=Nc2ccc(C)cc2C)c(O)c1	4	i	i	-6%	19%	4
Cc1nc(C)c(C(=O)OCC(=O)NCc2ccccc2Cl)s1	-13	i	i	-15%	-9%	-2
CCN1CCN(Cc2c(O)ccc3oc(C)c(C(=O)Nc4ccc(OC)cc4)c23)CC1	-7	i	i	.	.	.
COc1ccccc1CNC(=O)c1ccc2c(c1)N(Cc1cc(C)ccc1C)C(=O)c1ccccc1S2	11	.	.	.	.	.
Cc1nc(N2CCC(C)CC2)c2c(C)c(C(=O)Nc3ccc(C(F)(F)F)cc3)sc2n1	30	?	i	10%	?	72
O=C(CCN1CCN(c2ccccc2)CC1)Nc1nccs1	12	i	i	-4%	3%	-64*
CCCCC12CN3CC(C)(CN(C1)C31C(=O)N(C)c3ccc(C)cc31)C2=O (centres undefined)	7	9.2µM*	i	15%	21%	12
CN(Cc1nc(-c2ccncc2)no1)S(=O)(=O)c1ccccc1	4	i	i	-2%	0%	7
COc1ccc(NC(=O)CN2CCN(c3ccccc3F)CC2)c(OC)c1	2	i	i	.	.	.
CC(C)(C)C(=O)Nc1cccc(C(=O)OCc2cc(=O)n3nc(C4CC4)sc3n2)c1	4	i	i	.	.	.
CCN(C(=O)CSc1nc2ccccc2n1CC(=O)Nc1ccccc1C)c1ccccc1	-18	i	i	.	.	.
O=C(NCCNC(=O)c1ccco1)c1ccc(F)cc1	1	i	i	-3%	-1%	5
COc1ccc(-c2nc(CSCC(=O)NCc3ccco3)c(C)o2)cc1	5	13µM*	i	-7%	-1%	14
COc1ccc(C=C2C=C(C(C)(C)C)C(=O)C(C(C)(C)C)=C2)cc1OC	4	?	?	?	21µM*	-14
